Source: PubChem
B2AR ag – human beta-2 adrenergic receptor agonism by FAP | P07550 | Am2.2-beta2AR cells, FAP receptor internalization, flow cytometry | response, % (test concentration not listed) | actives 0.43% (n = 340,000) | AID 504454;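 active = response above a set limit, near 3 SD of response in nonfluorescent compounds, cut at about 42% in these data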
MEKK2 mut-MEK5 – signal of MEK5 binding to mutant human MEKK2 PB1 domain. percent response, % at 10 µM. actives 0.35% (n = 290,000). bead flow cytometry, Alexa488-MEK5 binding to MEKK2 mutant; in the data active = percent response above about 24%, passing the limit was not always enough
GRK2 inh – blocks RNA aptamer binding to human GRK2; inhibition of aptamer binding, % at 10 µM; bead flow cytometry, FAM-aptamer displacement from GRK2; P25098; AID 488847; actives 0.59% (n = 330,000);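 active = inhibition of aptamer binding above 40%, roughly 3 SD of noise, on plates passing a quality check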;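 note: median bead fluorescence of bound FAM aptamer so fluorescent compounds give negative values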
MEKK3 PB1 HTS – MEKK3-MEK5 PB1 interaction, increase or decrease; actives 1.4% (n = 290,000); bead-based flow cytometry, Alexa488-MEK5 binding to MEKK3; actives lie on both sides; 0 = blocked by unlabeled MEK5, 100 = vehicle; binding response (% of control), % at 10 µM;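 active = binding response more than 3 SD above or below the average of its plate-row segment, actives on both sides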;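 note: Alexa488 bead fluorescence after subtracting the streptavidin-only scavenger bead signal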
Target sequence (Q99759 whole entry, looked up): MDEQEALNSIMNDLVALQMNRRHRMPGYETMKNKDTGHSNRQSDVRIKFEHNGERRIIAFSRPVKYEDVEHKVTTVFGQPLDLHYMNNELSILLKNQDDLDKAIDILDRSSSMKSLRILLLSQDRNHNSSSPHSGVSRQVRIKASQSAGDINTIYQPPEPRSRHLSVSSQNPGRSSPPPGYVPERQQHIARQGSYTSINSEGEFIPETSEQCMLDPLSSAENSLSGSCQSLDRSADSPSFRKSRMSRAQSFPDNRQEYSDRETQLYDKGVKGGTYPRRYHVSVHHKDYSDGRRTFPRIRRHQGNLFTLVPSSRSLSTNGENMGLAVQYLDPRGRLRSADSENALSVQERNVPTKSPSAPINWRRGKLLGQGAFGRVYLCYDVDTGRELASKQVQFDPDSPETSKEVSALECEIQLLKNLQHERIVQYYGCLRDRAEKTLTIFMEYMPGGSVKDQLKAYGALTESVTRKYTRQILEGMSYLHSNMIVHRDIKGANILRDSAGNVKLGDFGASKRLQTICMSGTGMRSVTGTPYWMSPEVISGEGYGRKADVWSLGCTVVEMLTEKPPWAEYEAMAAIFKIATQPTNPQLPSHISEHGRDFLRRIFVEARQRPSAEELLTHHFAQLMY
MEKK2 WT-MEK5 – raises or lowers MEK5 binding to wildtype human MEKK2 PB1 domain; actives 1.1% (n = 290,000); Q9Y2U5; bead flow cytometry, Alexa488-MEK5 binding to MEKK2 WT; actives lie on both sides; binding response (% of control), % at 10 µM; in the data active = binding response below about 67% or above about 130%
* = called active by the depositor; [ ] = remark or other dose. An excerpt weighted towards active compounds, which were near 2.9% of everything screened.

How did O=C(CCCN1C(=O)c2cccc3cccc(c23)C1=O)N1CCN(c2ccccn2)CC1 do in these assays?
B2AR ag: -9; MEKK2 mut-MEK5: 0; GRK2 inh: 3; MEKK3 PB1 HTS: 129*; MEKK2 WT-MEK5: 109

How did Cc1cc(N)c2cc(NC(=O)/C=C/c3ccccc3Cl)ccc2n1 do in these assays?
B2AR ag: 73*; MEKK2 mut-MEK5: 117*; GRK2 inh: 0; MEKK3 PB1 HTS: 104; MEKK2 WT-MEK5: 252*

What do the screens show for `O=C(COC(=O)c1cc([N+](=O)[O-])ccc1N1CCOCC1)c1ccccc1Cl`?
B2AR ag: -7; MEKK2 mut-MEK5: -6; GRK2 inh: 57*; MEKK3 PB1 HTS: 99; MEKK2 WT-MEK5: 92

What do the screens show for `COc1ccccc1/C=C(\C#N)C(=O)c1cccn1C`?
B2AR ag: 9; MEKK2 mut-MEK5: -3; GRK2 inh: 1; MEKK3 PB1 HTS: 99; MEKK2 WT-MEK5: 99

Results for Cc1ccc(OCC(=O)c2cc(C)n(Cc3cccs3)c2C)c([N+](=O)[O-])n1 ?
B2AR ag: -5; MEKK2 mut-MEK5: -5; GRK2 inh: 2; MEKK3 PB1 HTS: 89; MEKK2 WT-MEK5: 92

Results for COc1cccc(-n2c(N)c(C(=O)Nc3c(C)n(C)n(-c4ccccc4)c3=O)c3nc4ccccc4nc32)c1 ?
B2AR ag: 66*; MEKK2 mut-MEK5: -15; GRK2 inh: 0; MEKK3 PB1 HTS: 77; MEKK2 WT-MEK5: 78

What do the screens show for `CCC(C)NC(=O)c1ccc2nc(-c3ccc(OC)c(OC)c3)c(-c3ccc(OC)c(OC)c3)nc2c1` (configuration not stated)?
B2AR ag: 22; MEKK2 mut-MEK5: 3; GRK2 inh: 5; MEKK3 PB1 HTS: 105; MEKK2 WT-MEK5: 100

How did COc1ccc(NC(=O)CN(C)S(=O)(=O)c2ccc3c(c2)CC(C)N3C(C)=O)cc1OC (configuration not stated) do in these assays?
B2AR ag: -1; MEKK2 mut-MEK5: -3; GRK2 inh: 5; MEKK3 PB1 HTS: 101; MEKK2 WT-MEK5: 98

Results for COc1ccc(C(O)(CCN2CCOCC2)c2ccccc2)cc1 (configuration not stated) ?
B2AR ag: 6; MEKK2 mut-MEK5: 1; GRK2 inh: 2; MEKK3 PB1 HTS: 100; MEKK2 WT-MEK5: 99

What do the screens show for `CCC(NC(=O)NCc1ccc2c(c1)OCO2)(C(F)(F)F)C(F)(F)F`?
B2AR ag: 4; MEKK2 mut-MEK5: 2; GRK2 inh: 0; MEKK3 PB1 HTS: 100; MEKK2 WT-MEK5: 101

How did Cc1nc2nc(SCC(=O)NCc3ccco3)nn2c(C)c1Cc1c(F)cccc1Cl do in these assays?
B2AR ag: -5; MEKK2 mut-MEK5: -1; GRK2 inh: 0; MEKK3 PB1 HTS: 97; MEKK2 WT-MEK5: 100

Results for CCN(C(=O)CSc1nnc(SC(C)C)s1)C1CCS(=O)(=O)C1 (configuration not stated) ?
B2AR ag: 5; GRK2 inh: 1

What do the screens show for `COc1ccccc1C1=NOC(COc2ccc3c(C)cc(=O)oc3c2)C1` (configuration not stated)?
B2AR ag: 44*; MEKK2 mut-MEK5: -4; GRK2 inh: 2; MEKK3 PB1 HTS: 105; MEKK2 WT-MEK5: 99

What do the screens show for `Cc1ccc(CNC(=S)Nc2ccc(C)c([N+](=O)[O-])c2)cc1`?
B2AR ag: -3; MEKK2 mut-MEK5: 0; GRK2 inh: 50*; MEKK3 PB1 HTS: 124; MEKK2 WT-MEK5: 107

What do the screens show for `NS(=O)(=O)c1ccc(CCNC(=O)C(=O)c2c[nH]c3ccccc23)cc1`?
B2AR ag: 56*; MEKK2 mut-MEK5: -1; GRK2 inh: 1; MEKK3 PB1 HTS: 103; MEKK2 WT-MEK5: 106

How did CCCc1nc2ccccc2c(=O)n1-c1ccc(C(=O)OCC)cc1 do in these assays?
B2AR ag: 4; MEKK2 mut-MEK5: 3; GRK2 inh: 1; MEKK3 PB1 HTS: 99; MEKK2 WT-MEK5: 97

What do the screens show for `Cc1cc(-n2c(C)cc(C(=O)CCl)c2C)no1`?
B2AR ag: 65*; MEKK2 mut-MEK5: -1; GRK2 inh: 3; MEKK3 PB1 HTS: 96; MEKK2 WT-MEK5: 99

Results for O=C(Nc1ccc(S(=O)(=O)Nc2nccs2)cc1)c1nn(-c2ccccc2)ccc1=O ?
B2AR ag: 58*; MEKK2 mut-MEK5: 3; GRK2 inh: 10; MEKK3 PB1 HTS: 101; MEKK2 WT-MEK5: 101

How did C/C(CC(=O)Nc1ccc2c(c1)OCCO2)=N\NC(=O)c1ccccc1F do in these assays?
B2AR ag: 45*; MEKK2 mut-MEK5: -2; GRK2 inh: 1; MEKK3 PB1 HTS: 98; MEKK2 WT-MEK5: 94

How did O=C(c1c[nH]c(C(=O)C(Cl)(Cl)Cl)c1)c1c(F)cccc1F do in these assays?
B2AR ag: 46*; MEKK2 mut-MEK5: 6; GRK2 inh: 0; MEKK3 PB1 HTS: 103; MEKK2 WT-MEK5: 103

How did Cc1cccc(CN2C(=O)c3ccccc3S(=O)(=O)c3ccc(C(=O)NCCCN4CCCC4)cc32)c1 do in these assays?
B2AR ag: 29; MEKK2 mut-MEK5: 15; GRK2 inh: 0; MEKK3 PB1 HTS: 106; MEKK2 WT-MEK5: 141*

What do the screens show for `COc1ccc(CC(=O)O/N=C(\N)c2ccccc2)cc1OC`?
B2AR ag: 10; MEKK2 mut-MEK5: -4; GRK2 inh: 0; MEKK3 PB1 HTS: 99; MEKK2 WT-MEK5: 100

What do the screens show for `COC(=O)C1=C(O)/C(=C\c2cc(C)n(-c3ccc(F)cc3)c2C)N=C1C`?
B2AR ag: 69*; MEKK2 mut-MEK5: -4; GRK2 inh: 0; MEKK3 PB1 HTS: 99; MEKK2 WT-MEK5: 97

How did CCOC(=O)C1=CN(CC)S(=O)(=O)NC1c1ccc2ccccc2c1 (configuration not stated) do in these assays?
B2AR ag: 0; GRK2 inh: 7

Results for CC1(C)CC(=O)C2=C(C1)OC1=C(C(=O)CC(C)(C)C1)C2c1ccc(O)cc1O ?
B2AR ag: 93*; MEKK2 mut-MEK5: 2; GRK2 inh: 0; MEKK3 PB1 HTS: 100; MEKK2 WT-MEK5: 96

How did O=C(CCS(=O)(=O)Cc1ccc(Cl)cc1)NCCc1ccccc1 do in these assays?
B2AR ag: -2; MEKK2 mut-MEK5: -1; GRK2 inh: 0; MEKK3 PB1 HTS: 104; MEKK2 WT-MEK5: 104

How did CCN(C[C@H]1N[C@@](Cc2ccccc2)(C(=O)OC)[C@H]2C(=O)N(C)C(=O)[C@@H]12)C(=O)COC do in these assays?
B2AR ag: -6; GRK2 inh: 0

What do the screens show for `CCOC(=O)c1ccc(-n2c(C)nc3c(cnn3-c3ccc(Cl)cc3)c2=O)cc1`?
B2AR ag: -4; MEKK2 mut-MEK5: -2; GRK2 inh: 0; MEKK3 PB1 HTS: 99; MEKK2 WT-MEK5: 98

Results for COc1cc(C(=O)Oc2cc(N)n(S(=O)(=O)c3ccccc3)n2)cc(OC)c1OC ?
B2AR ag: 3; MEKK2 mut-MEK5: -2; GRK2 inh: 3; MEKK3 PB1 HTS: 102; MEKK2 WT-MEK5: 101

How did O=[N+]([O-])c1ccc(O)c(C=NNc2ccc(S(=O)(=O)O)cc2)c1 do in these assays?
B2AR ag: 3

How did CN1CCN(NC(=O)c2ccc(Cl)c(S(=O)(=O)Nc3ccc(Cl)cc3)c2)CC1 do in these assays?
B2AR ag: -3; MEKK2 mut-MEK5: -17; GRK2 inh: 3; MEKK3 PB1 HTS: 98; MEKK2 WT-MEK5: 99
